Data on 8 compounds can be found in PubChem BioAssay (Tox21).

Molecules are shown by their SMILES. Values without a mark were called inactive. Records with an inconclusive call do not appear. Calls of active or inactive are those of the source. Unless noted, calls follow the shape of the full dose curve.

Experiment [1] in a line: Nuclear factor erythroid 2-related factor 2/antioxidant responsive element (Nrf2/ARE) small molecule agonists: qHTS cell viability counter screen in human keratinocytes (AID 1919968; active = well fitted curve in the direction sought with a large enough effect in the repeat runs; an effect the other way counts as inactive or inconclusive; also: nearly all actives have a fitted effect of over 55% in size). In a few lines: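 After a 5 h attachment period, ARE-reporter keratinocytes were dosed with compounds in DMSO and then cultured 23 h at 37 C. Cell viability came from CellTiter-Fluor signal read after a further 1 h.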

Experiment [2] can be described thus: Nuclear factor erythroid 2-related factor 2/antioxidant responsive element (Nrf2/ARE) small molecule agonists: luciferase reporter gene qHTS assay in human keratinocytes (AID 1919969; also: nearly all actives have a fitted effect of over 35% in size). (In a reporter assay the amount or activity of a reporter protein is the signal.)
Experiment [3] deals with Gonadotropin-releasing hormone receptor (Homo sapiens) (UniProt P30968). Description: Human gonadotropin-releasing hormone receptor (GnRHR) small molecule agonists, calcium flux assay in GnRHR-HEK293 cells (AID 1920063). Also: nearly all actives have a fitted effect of over 35% in size. An outline of the steps:
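We seeded human GnRHR-expressing HEK293 cells for 18 hours, loaded them with calcium dye for an hour at 37 C, added test compounds, and recorded fluorescence intensity kinetically for three minutes.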

Experiment [4] addresses KiSS-1 receptor (Homo sapiens) (UniProt Q969F8). Description: Human kisspeptin (KISS1R) small molecule agonists, calcium flux assay in KISS1R-HEK293 cells (AID 1920064; active = well fitted curve in the direction sought with a large enough effect in the repeat runs; an effect the other way counts as inactive or inconclusive). An outline of the steps:
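Kinetic calcium assay, 1 s sampling over 3 min at Ex/Em 480/540, in HEK293 cells engineered with human KISS1R; compounds delivered in DMSO after 1 h dye loading.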
On the technique in general: Calcium assays in cells follow changes in intracellular calcium, usually with a dye or a luminescent sensor.

The nature of experiment [5]: G protein-coupled receptor (GPCR) small molecule agonists, calcium flux assay: HEK293 wild type cell line counter screen (AID 1920065). An outline of the steps:
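Calcium-sensitive dye, loaded 1 h at 37 C into cells cultured 18 h, reports compound-evoked calcium release as fluorescence (Ex/Em 480/540), measured over 3 min. Agonist mode; 15-point titrations, triplicate.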

A short description of experiment [6]: p53 small molecule agonists, cell-based qHTS assay with rat liver microsomes (AID 1963578). In a few lines:
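Read-out is beta-lactamase reporter fluorescence (LiveBLAzer, 2 h, room temperature, dark) in p53RE-bla cells treated 16 h at 37 C with compound, rat liver microsomes and NADPH, both 0.5 mg/mL final.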
For orientation: In qHTS, concentration-response curves come from the screen itself.

Experiment [7] is described as follows: p53 small molecule agonists, cell-based qHTS assay with human liver microsomes: qHTS cell viability counter screen (AID 1963579). Also: nearly all actives have a fitted effect of over 45% in size. In a few lines: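 Cells carrying the p53 response-element beta-lactamase reporter are treated for 16 h at 37 C with test compounds in the presence of human liver microsomes and NADPH (both 0.5 mg/mL final); ATP-based CellTiter-Glo luminescence then reports viability.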

Experiment [8] can be described thus: p53 small molecule agonists, cell-based qHTS assay with rat liver microsomes: qHTS cell viability counter screen (AID 1963580). Also: nearly all actives have a fitted effect of over 45% in size. In a few lines: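 In HCT-116 cells carrying a p53 response element-bla reporter, compounds were metabolically activated in situ by rat liver microsomes with NADPH over 16 h. Cell ATP content then served as the cytotoxicity measure.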

The nature of experiment [9]: p53 small molecule agonists, cell-based qHTS assay: qHTS cell viability counter screen (AID 1963581). Also: nearly all actives have a fitted effect of over 45% in size. In a few lines: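 Following 5 h attachment, HCT-116 p53RE-bla cells took up compound for 16 h at 37 C; the reporter was read with B/G FRET substrate (2 h RT), and viability then via CellTiter-Glo ATP luminescence.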
A short description of experiment [10]: p53 small molecule agonists, cell-based qHTS assay (AID 1963582; active = well fitted activation curve with a large enough effect in the signal ratio in the repeat runs, not every such curve was filed as active; the % refers to the signal ratio). In a few lines: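 In this cell-based concentration-response screen, a p53 response element drives beta-lactamase; cells received DMSO-borne compounds after 5 h culture and were incubated a further 16 h before FRET substrate development.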
A short description of experiment [11]: cAMP Responsive Elements (CRE) small molecule agonists, cell-based qHTS assay (AID 1963590). In a few lines:
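A CRE-responsive beta-lactamase reporter in HEK 293T cells was used. Treatment ran 3 h at 37 C; detection used LiveBLAzer B/G FRET substrate for 2 h at room temperature.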

A short description of experiment [12]: p53 small molecule agonists, cell-based qHTS assay with human liver microsomes (AID 1963577). Also: potency is read from the fitted curve at half-maximal effect. An outline of the steps: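 Compounds act here after metabolic activation: human liver microsomes and NADPH, both at 0.5 mg/mL final, were co-added to p53RE-bla cells. Incubation ran 16 h at 37 C, followed by LiveBLAzer detection.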
In experiment [13] the target is 5-hydroxytryptamine receptor 2A (Homo sapiens) (UniProt P28223). Description: 5-hydroxytryptamine receptor 2A (HTR2A) small molecule antagonists, cell-based qHTS assay (AID 1963586). Also: nearly all actives have a fitted effect of over 45% in size. An outline of the steps:
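Antagonist-mode intracellular calcium assay: DOI (4 nM) added after 5 min compound pre-incubation at room temperature to dye-loaded HTR2A-CHO cells. Fluorescence followed for 3 min, sampled every second.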

For experiment [14] the target is unchanged. Description: 5-hydroxytryptamine receptor 2A (HTR2A) small molecule agonists, cell-based qHTS assay (AID 1963587). Also: nearly all actives have a fitted effect of over 30% in size. In a few lines: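 HTR2A-CHO cells, plated 18 h at 37 C/5% CO2, dye-loaded 1 h at 37 C; compounds in DMSO added by pin tool (agonist mode). Intracellular calcium flux read as kinetic fluorescence on FDSS over 2 min at 1 s intervals.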
In experiment [15] the target is Muscarinic acetylcholine receptor M1 (Homo sapiens) (UniProt P11229). Description: Cholinergic receptor muscarinic 1 (CHRM1) small molecule antagonists, cell-based qHTS assay (AID 1963588). Also: nearly all actives have a fitted effect of over 40% in size. An outline of the steps: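 CHRM1-CHO calcium-flux assay, antagonist mode. Cells were seeded 18 h, dye-loaded 1 h at 37 C and given compound for 5 min at RT, then acetylcholine was added at 50nM. FDSS fluorescence was read 3 min; 15 concentrations, three runs.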

Experiment [16] is described as follows: cAMP Responsive Elements (CRE) small molecule antagonists, cell-based qHTS assay (AID 1963591; active = well fitted inhibition curve with a large enough effect in the signal ratio in the repeat runs, not every such curve was filed as active; the % refers to the signal ratio). An outline of the steps: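 HEK293T cells carrying a CRE-driven beta-lactamase reporter receive compound and NKH477 (0.25 uM final) for 3 h. Fluorescence from LiveBLAzer B/G FRET substrate is read after 2 h at room temperature.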
For experiment [17], the target named is Beta-2 adrenergic receptor (Homo sapiens) (UniProt P07550). Description: Adrenergic beta2 receptor (ADRB2) small molecule antagonists, cell-based qHTS assay (AID 1963592). Also: series mostly up to about 92 µM; nearly all actives have a fitted effect of over 50% in size. An outline of the steps:
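Cells (CHO, stable ADRB2 overexpression) incubated 18-20hr at 37C; compounds added from DMSO; agonist mix (1nM isoproterenol, 100uM IBMX, 25uM Ro-20-1724) added; 0.5hr RT; d2-cAMP and anti-cAMP-cryptate added; 1hr RT; 665/615 nm read.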

For experiment [18], the target named is D(2) dopamine receptor (Homo sapiens) (UniProt P14416). Description: Dopamine D2 receptor (DRD2) small molecule agonists, cell-based qHTS assay (AID 1963594). Also: nearly all actives have a fitted effect of over 35% in size. In a few lines:
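HEK293 cells stably expressing DRD2 were cultured 24 h at 37 C, then given Ro20-1724 (0.1 mM final) and compounds for 10 min at room temperature. NKH477 (200nM) was then added for 30 min. cAMP was read by HTRF.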

For experiment [19] the target is unchanged. Description: Dopamine D2 receptor (DRD2) small molecule antagonists, cell-based qHTS assay (AID 1963595; active = well fitted inhibition curve with a large enough effect in the signal ratio in the repeat runs, with a control signal flat; the % refers to the signal ratio). An outline of the steps: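 DRD2-HEK293; 0.1 mM Ro20-1724; cpd 10 min RT; NKH477 200 nM + quinpirole 12 nM, 30 min RT; HTRF cAMP (cAMP-d2/anti-cAMP cryptate), 665/620 nm ratio after 1 h.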
Experiment [20] has as its target Muscarinic acetylcholine receptor M1 (Homo sapiens) (UniProt P11229). Description: Cholinergic receptor muscarinic 1 (CHRM1) small molecule agonists, cell-based qHTS assay (AID 1963589). Also: nearly all actives have a fitted effect of over 35% in size. In a few lines:
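Measures agonist-induced intracellular calcium rise. Stable human CHRM1 CHO line, 1 h dye load at 37 C, compounds from DMSO, kinetic fluorescence read.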

Chain of KiSS-1 receptor (Homo sapiens) (Q969F8 whole entry, looked up): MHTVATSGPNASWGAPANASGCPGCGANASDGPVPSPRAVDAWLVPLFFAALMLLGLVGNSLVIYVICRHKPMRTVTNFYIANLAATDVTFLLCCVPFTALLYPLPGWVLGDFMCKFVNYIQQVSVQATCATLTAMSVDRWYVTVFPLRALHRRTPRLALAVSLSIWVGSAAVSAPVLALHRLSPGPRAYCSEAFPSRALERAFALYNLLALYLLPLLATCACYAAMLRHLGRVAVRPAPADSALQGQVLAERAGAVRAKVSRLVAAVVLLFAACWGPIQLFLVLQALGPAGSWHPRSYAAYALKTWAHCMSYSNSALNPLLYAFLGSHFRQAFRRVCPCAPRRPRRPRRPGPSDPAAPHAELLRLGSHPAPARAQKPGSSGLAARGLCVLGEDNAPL
Chain of Gonadotropin-releasing hormone receptor (Homo sapiens) (P30968 whole entry, looked up): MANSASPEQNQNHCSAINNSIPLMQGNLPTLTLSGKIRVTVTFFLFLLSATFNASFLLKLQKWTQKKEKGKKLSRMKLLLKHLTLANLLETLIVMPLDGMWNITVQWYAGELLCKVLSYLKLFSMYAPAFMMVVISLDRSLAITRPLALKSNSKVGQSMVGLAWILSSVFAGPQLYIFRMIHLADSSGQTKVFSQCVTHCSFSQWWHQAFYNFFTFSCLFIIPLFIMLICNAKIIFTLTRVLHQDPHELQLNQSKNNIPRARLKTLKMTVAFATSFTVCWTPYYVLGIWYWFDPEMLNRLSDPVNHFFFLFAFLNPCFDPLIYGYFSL
Chain of D(2) dopamine receptor (Homo sapiens) (P14416 whole entry, looked up): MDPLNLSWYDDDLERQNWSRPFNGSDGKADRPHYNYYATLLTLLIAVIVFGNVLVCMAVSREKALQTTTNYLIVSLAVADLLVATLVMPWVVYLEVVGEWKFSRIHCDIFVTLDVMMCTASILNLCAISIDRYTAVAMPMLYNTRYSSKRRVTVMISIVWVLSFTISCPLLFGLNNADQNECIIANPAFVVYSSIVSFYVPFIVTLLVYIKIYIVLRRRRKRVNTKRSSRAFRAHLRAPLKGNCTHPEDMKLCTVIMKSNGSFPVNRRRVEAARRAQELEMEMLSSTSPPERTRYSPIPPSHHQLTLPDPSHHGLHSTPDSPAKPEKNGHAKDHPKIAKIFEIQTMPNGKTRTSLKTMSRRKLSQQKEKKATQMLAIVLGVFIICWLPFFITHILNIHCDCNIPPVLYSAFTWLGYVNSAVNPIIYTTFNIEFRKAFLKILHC
Chain of 5-hydroxytryptamine receptor 2A (Homo sapiens) (P28223 whole entry, looked up): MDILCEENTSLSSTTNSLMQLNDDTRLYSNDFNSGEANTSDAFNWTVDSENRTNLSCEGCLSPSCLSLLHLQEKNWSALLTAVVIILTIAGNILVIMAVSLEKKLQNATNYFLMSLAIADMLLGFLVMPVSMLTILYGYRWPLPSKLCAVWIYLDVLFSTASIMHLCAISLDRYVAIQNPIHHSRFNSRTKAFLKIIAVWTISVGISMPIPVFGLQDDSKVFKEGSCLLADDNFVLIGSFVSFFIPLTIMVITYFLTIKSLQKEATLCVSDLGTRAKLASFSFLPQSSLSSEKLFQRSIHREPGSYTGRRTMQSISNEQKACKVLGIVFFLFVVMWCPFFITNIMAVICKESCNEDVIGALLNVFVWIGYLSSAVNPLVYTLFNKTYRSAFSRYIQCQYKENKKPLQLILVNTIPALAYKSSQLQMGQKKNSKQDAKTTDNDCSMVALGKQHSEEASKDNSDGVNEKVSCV
Chain of Muscarinic acetylcholine receptor M1 (Homo sapiens) (P11229 whole entry, looked up): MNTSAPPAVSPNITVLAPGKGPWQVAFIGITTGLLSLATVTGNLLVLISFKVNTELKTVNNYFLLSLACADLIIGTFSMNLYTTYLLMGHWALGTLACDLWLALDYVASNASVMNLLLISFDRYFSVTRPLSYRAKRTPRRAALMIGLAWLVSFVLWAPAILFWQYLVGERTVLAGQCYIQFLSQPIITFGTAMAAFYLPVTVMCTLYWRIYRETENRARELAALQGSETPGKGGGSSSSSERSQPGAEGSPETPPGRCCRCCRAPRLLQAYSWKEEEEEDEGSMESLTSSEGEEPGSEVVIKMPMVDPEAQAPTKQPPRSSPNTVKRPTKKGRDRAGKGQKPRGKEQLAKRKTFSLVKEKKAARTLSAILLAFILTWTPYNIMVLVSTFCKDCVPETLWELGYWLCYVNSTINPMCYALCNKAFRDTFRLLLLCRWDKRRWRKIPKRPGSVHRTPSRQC
Chain of Beta-2 adrenergic receptor (Homo sapiens) (P07550 whole entry, looked up): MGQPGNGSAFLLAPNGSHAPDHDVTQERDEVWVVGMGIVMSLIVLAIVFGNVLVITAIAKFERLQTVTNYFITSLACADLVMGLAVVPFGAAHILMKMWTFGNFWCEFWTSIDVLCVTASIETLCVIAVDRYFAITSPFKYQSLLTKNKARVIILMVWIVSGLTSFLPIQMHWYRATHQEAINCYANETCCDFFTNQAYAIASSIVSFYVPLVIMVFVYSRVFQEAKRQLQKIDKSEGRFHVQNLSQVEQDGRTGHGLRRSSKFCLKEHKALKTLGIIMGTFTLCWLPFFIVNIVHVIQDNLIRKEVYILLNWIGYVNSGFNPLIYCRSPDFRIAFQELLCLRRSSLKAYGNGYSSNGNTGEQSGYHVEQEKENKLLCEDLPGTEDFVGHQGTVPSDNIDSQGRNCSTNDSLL

On to `CC[C@@H](CO)NC(=O)[C@@H]1C=C2c3cccc4c3c(cn4C)C[C@H]2N(C)C1`, for which the Potency entry in experiment [1], in experiment [2], in experiment [3], in [4], in experiment [5] and in [6] was “inactive” throughout. The Potency entry in [7], in experiment [8], in [9], in experiment [10] and in experiment [11] was “inactive” throughout.

As to `CCC[N+](CCC)(CCC)CCC`, the Potency entry in experiment [1], in [2], in experiment [3], in [4], in experiment [5] and in experiment [12] was “inactive” in each case. In addition, the Potency result in experiment [7], in [9], in [10], in [13], in [14] and in experiment [15] was “inactive” in each case. The Potency entry in [11], in experiment [16], in experiment [17], in experiment [18] and in [19] was “inactive” throughout.

Turning to `CC(Cl)(Cl)Cl`, the Potency result in experiment [1], in experiment [2], in experiment [3], in [4], in experiment [5] and in [12] was “inactive” in each case. The Potency entry in experiment [7], in experiment [8], in experiment [9], in [10], in [11] and in experiment [16] was “inactive” each time. In addition, the Potency entry in [18] and in experiment [19] was “inactive” throughout.

For `C=CC(=C)C`, the Potency result in experiment [1], in [2], in experiment [3], in [4], in [5] and in experiment [6] was “inactive” each time. Besides, the Potency entry in experiment [7], in experiment [8], in experiment [9], in experiment [10], in [13] and in experiment [14] was “inactive” in each case. The Potency entry in [15], in experiment [20], in experiment [11], in experiment [16], in [17] and in experiment [18] was “inactive” in each case. In experiment [19], the Potency result is “inactive”.

As for `N#C/C(N)=C(/N)C#N`, the Potency entry in [1], in [2], in experiment [3], in experiment [4], in [5] and in experiment [6] was “inactive” in each case. The Potency entry in [7], in [8], in experiment [9], in [10], in [13] and in experiment [14] was “inactive” in each case. Also, the Potency entry in experiment [15], in experiment [20], in experiment [11], in experiment [16], in experiment [17] and in experiment [18] was “inactive” in each case. Moreover, the Potency entry in experiment [19] was “inactive”.

For the compound `CCOP(=O)(OCC)O/C(=C/Cl)c1ccc(Cl)cc1Cl`, the Potency entry in [1], in [2], in experiment [3], in [4], in [5] and in [7] was “inactive” each time. The Potency result in experiment [8], in [9], in experiment [14], in experiment [15], in experiment [20] and in experiment [17] was “inactive” throughout. The Potency entry in experiment [18] and in experiment [19] was “inactive” each time. Moreover, the Potency in experiment [12] was 2.57 µM (active).

`COc1ccc([N+](=O)[O-])cc1O`: the Potency result in experiment [1], in experiment [2], in [3], in experiment [4], in experiment [5] and in experiment [6] was “inactive” in each case. In addition, the Potency result in [7], in experiment [8], in experiment [9], in [10], in experiment [13] and in experiment [14] was “inactive” in each case. Further, the Potency result in experiment [15], in experiment [20], in experiment [11], in experiment [17], in experiment [18] and in [19] was “inactive” each time.

On to `CCCCCl`, for which the Potency entry in experiment [1], in [2], in [3], in experiment [4], in [5] and in experiment [12] was “inactive” throughout. In addition, the Potency result in experiment [8], in [10], in experiment [13], in [14], in experiment [15] and in [20] was “inactive” each time. Also, the Potency entry in experiment [11], in [16], in [17], in [18] and in [19] was “inactive” in each case.
